In all, about 1,400 compounds went through this assay and about 140 (10%) were called active.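 How the source made its calls: active means Half-maximal inhibitory dose from the fit at or below ten times the top valid tested dose; inconclusive means Invalid fit, or flat curve showing 30 to 70% inhibition; inactive means the rest.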 Not all results are given here. Entries with a potency or affinity are not part of this list.
The compounds below were run against Lysine-specific demethylase 4C (Homo sapiens) (UniProt Q9H3R0) (assay: GASC-1 (JMJD2C) histone demethylase inhibitors, dose response, biochemical, DELFIA europium, cherry-picked samples (AID 488835;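 further: signal is the H3K9me2 demethylation product detected by a dimethyl-specific antibody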)). Conditions: GST-JMJD2C(1-420), H3K9me3 demethylation; series mostly up to 6 µM; activity change, negative = inhibition: at the top concentration.
Sequence of Lysine-specific demethylase 4C (Homo sapiens) (Q9H3R0 1-420 limits assumed): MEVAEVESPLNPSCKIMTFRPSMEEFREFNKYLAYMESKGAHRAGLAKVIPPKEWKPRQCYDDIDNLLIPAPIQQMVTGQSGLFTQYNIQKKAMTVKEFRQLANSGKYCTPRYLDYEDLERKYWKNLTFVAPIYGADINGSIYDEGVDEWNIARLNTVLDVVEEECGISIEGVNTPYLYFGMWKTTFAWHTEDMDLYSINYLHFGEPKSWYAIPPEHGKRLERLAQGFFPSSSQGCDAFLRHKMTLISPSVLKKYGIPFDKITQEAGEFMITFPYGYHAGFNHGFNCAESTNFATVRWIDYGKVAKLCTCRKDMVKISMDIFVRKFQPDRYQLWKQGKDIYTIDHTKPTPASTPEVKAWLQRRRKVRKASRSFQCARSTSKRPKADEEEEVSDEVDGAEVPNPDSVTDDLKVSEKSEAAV

Activity change, negative = inhibition, inactive:
Cc1ccccc1NS(=O)(=O)c1ccc(C(=O)NCC(c2ccco2)N(C)C)cc1 (stereo not given) -0.352%
COc1ccccc1/C=C/C(=O)Nc1ccc(N2CCOCC2)cc1 4.57%
Cc1cc(C)c2cc(C#N)c(SCC(=O)Nc3ccc4c(c3)OCO4)nc2c1 5.59%
O=C(/C=C\Nc1ccc(Cl)cn1)c1ccc(Br)cc1 -7.96%
CCCNC1=C(N(C(C)=O)c2cccc(F)c2)C(=O)c2ccccc2C1=O 3.34%
C#CCOCCOCCOCCNc1nc(N2CCN(C(=O)[C@H](CCCN=C(N)N)n3cc(C(N)[C@H](C)CC)nn3)CC2)nc(N2CCN(C(=O)[C@H](CC(N)=O)n3cc(C(N)[C@@H](C)CC)nn3)CC2)n1 (stereo not given in full) -2.68%
C#CCOCCOCCOCCNc1nc(N2CCN(C(=O)[C@H](CCC(=O)O)n3cc(CN)nn3)CC2)nc(N2CCN(C(=O)[C@H](CCCN=C(N)N)n3cc(C(N)[C@@H](C)CC)nn3)CC2)n1 (stereo not given in full) 76.7%
C#CCOCCOCCOCCNc1nc(N2CCOCC2)nc(N2CCN(C(=O)[C@H](CCCN=C(N)N)n3cc(C(N)[C@@H](C)CC)nn3)CC2)n1 (stereo not given in full) 5.28%
C#CCOCCOCCOCCNc1nc(N2CCN(C(=O)[C@H](CCCN=C(N)N)n3cc(C(N)[C@@H](C)CC)nn3)CC2)nc(N2CCN(C(=O)[C@H](CCC(=O)O)n3cc([C@@H](N)[C@H](C)CC)nn3)CC2)n1 (stereo not given in full) 4.63%
Oc1cc2ccccc2cc1-c1nnc2n1-c1ccccc1SC2 -2.47%
CC(=O)Nc1sc2c(c1CN1CCN(C)CC1)CCCC2 6.9%
COc1ccc(S(=O)(=O)N2CC(O)CC2C(=O)OCc2nc3sc(C)c(C)c3c(=O)[nH]2)cc1 (stereo not given) 1.48%
CC1CCN(C(=O)CSc2nnc(CNC(=O)c3c(F)cccc3F)o2)CC1 6.12%
CNC(=O)c1sccc1-n1cccc1 9.03%
CCOC(=O)C1(C)NC(c2cccs2)C2C(=O)N(c3ccc(OC)cc3)C(=O)C21 (stereo not given) 3.9%
Cc1ccccc1CNc1nnnn1C 5.25%
Oc1ccc(Br)cc1/C=N/Nc1nc(N2CCCCC2)nc(N2CCOCC2)n1 12.4%
O=C(N/N=C/c1ccc(O)cc1)c1cncc(Br)c1 4.32%
CN1CCC[C@H]1CCNC(=O)c1c(-c2ccsc2)sc2ccccc12 0.336%
Cn1c(=O)c2[nH]c(N3CCN(c4cccc(O)c4)CC3)nc2n(C)c1=O 2.66%
CC(OC(=O)CN1C(=O)COc2ccccc21)C(=O)NCc1ccc(F)cc1 (stereo not given) 15.5%
Cc1ccc(C(C)C)c(Oc2nnnn2-c2ccccc2)c1 0.65%
O=C(c1cc2c(s1)CCC2)N1C(=O)c2ccccc2S1(=O)=O 2.58%
O=C(Cn1cncn1)NCc1cc(F)ccc1F 2.09%
C[C@H]1CN([C@@H](C)CO)C(=O)c2cccc(NC(=O)C3CC3)c2O[C@H]1CN(C)Cc1ccncc1 1.11%
C[C@H](CO)N1C[C@H](C)[C@@H](CN(C)CC2CCCCC2)Oc2c(NC(=O)C3CC3)cccc2C1=O 4.66%
C[C@H](CO)N1C[C@H](C)[C@@H](CN(C)S(=O)(=O)c2cccs2)Oc2c(NC(=O)CCC(F)(F)F)cccc2C1=O 1.77%
Cc1ccc(NC(=O)COC(=O)CCc2c[nH]c(=O)[nH]2)cc1 9.31%
COc1cc([N+](=O)[O-])ccc1NC(=O)CSc1nccn1C 9.26%
COc1ccc(OC)c(/C=C2\SC(=S)N(Cc3cccnc3)C2=O)c1 -4.57%
O=C(N1CCN(c2ccccc2)CC1)C12CC3CC(CC(C3)C1)C2 -1.02%
CSc1nsc(SCC(=O)Nc2c(C)n(C)n(-c3ccccc3)c2=O)n1 8.05%
O=C(NNC(=O)c1ccc(SCC2CCCO2)c([N+](=O)[O-])c1)c1ccc(Cl)c([N+](=O)[O-])c1 (stereo not given) -5.03%
CCCCC(=O)NC(NC(=S)N1CCOCC1)C(Cl)(Cl)Cl (stereo not given) 2.74%
O=C(Nc1ccc(-c2nc3ncccc3o2)cc1)c1ccc(Br)o1 -4.66%
CC(C)(C)n1nc2c(c1NC(=O)c1ccc(Br)o1)CS(=O)C2 (stereo not given) 1.7%
COc1ccc(S(=O)(=O)Nc2ccc3c(c2)C(=O)N([C@H](C)CO)C[C@H](C)[C@@H](CN(C)S(=O)(=O)c2c(C)noc2C)O3)cc1 5.79%
COC(=O)CN1C(=O)[C@H]2[C@@H](/C=C/c3ccccc3)N3C(=O)CN(Cc4ccccn4)C(=O)[C@@]3(Cc3ccccc3)[C@H]2C1=O 5.78%
COC(=O)c1ccc(/C=C/c2c(-c3ccc(OC)cc3)sc3ccccc23)cc1 7.35%
COc1ccc2c(C(=O)CN3CCN(c4ccccc4)CC3)c[nH]c2c1 2.4%
Cc1noc(C)c1C(=O)Nc1ccc2ccccc2c1 3.03%
Cc1noc(C)c1NC(=O)N(C)C[C@H]1Oc2ccc(NC(=O)CCC(F)(F)F)cc2C(=O)N([C@H](C)CO)C[C@@H]1C 5.18%
Fc1ccccc1OCCCCn1cncn1 9.01%
CC(C)=CCN1CCN(Cc2cn[nH]c2C2CCCCC2)CC1CCO (stereo not given) -1.15%
O=C(C[C@H]1C/C=C/CC[C@@H](Cc2ccc(F)cc2)C(=O)O[C@@H](c2ccccc2)CNC1=O)NCCO 5.71%
CCOC(=O)C1CCN(S(=O)(=O)c2cc3c4c(c2)C(C)C(=O)N4CCC3)CC1 (stereo not given) 3.58%
CCn1nc(C(=O)NNC(=O)COc2ccc(OC)cc2)c2ccccc2c1=O -3.03%
COc1ccc(NC(=O)NCCCCc2ccccc2)c(OC)c1 -0.647%
O=c1nc(SCc2cccc(C(F)(F)F)c2)nc2ccccn12 -5.39%
Cc1cccc(NC(=S)N(CCN2CCOCC2)Cc2cc3cc4c(cc3[nH]c2=O)OCO4)c1 3.04%
CCCCn1c(=O)[nH]c(=O)c2c1nc(-c1cc(Cl)c(OC)c(OC)c1)n2C 0.72%
CNc1nc2c(c(=O)[nH]c(=O)n2C)n1CCCc1ccccc1 2.23% [at 1.6 µM]
CCOC(=O)Cn1nc(C)c2c1CCCC2=O 1.44%
CCC(NS(=O)(=O)c1cccs1)c1ccc(C)cc1 (stereo not given) 3.29%
O=S1(=O)CCC(N=Nc2c(O)n(Cc3ccccc3)c3ccccc23)C1 (stereo not given) -0.825%
Cc1ccccc1Cn1c2ccccc2c2cn[nH]c(=O)c21 -0.371%
C[C@H](N)c1nnc(SCC(=O)N(C)C)o1 3.49%
COc1ccc(CCNC(=O)CSCc2n[nH]c(=O)[nH]2)cc1OC 5.01%
CCOc1ccccc1Nc1ncnc2ccccc12 6.06%
CCOC(=O)c1csc(N/N=C2\CCc3ccccc32)n1 4.71%
